# Sa growth 42C = inhibitors of Staphylococcus aureus growth at 42 °C; S. aureus RN4220 growth, OD600, 20 h; hits give low values; relative growth, % (no concentration beside the values); 170,000 tested, 0.53% active; AID 720641;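 active = relative growth at most 50% at the other temperature and 20+ points below 30 °C, or under 10% at both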
# HCMV UL50-53 inh = cytomegalovirus nuclear egress complex inhibition. inhibition, % (test concentration not listed). HTRF UL50-UL53 interaction, normalized percent inhibition. 190,000 tested, 0.15% active; in the data active = inhibition above about 27%, passing the limit was not always enough
# Sa helicase inh = blocks Staphylococcus aureus DNA helicase; purified S. aureus helicase, fluorescence unwinding assay; inhibition, % (concentration not given with the values); 120,000 tested, 0.05% active; AID 485395; in the data active = inhibition above about 25%, passing the limit was not always enough;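 also: 0% = mean of negative control wells and 100% = mean of positive control wells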
# The depositor's hits bear a star; ? = inconclusive; . = not tested or not shown; ! = a repeat was not active. Only a selection was taken, and hits are over-represented in it overall.
SMILES,Sa growth 42C,HCMV UL50-53 inh,Sa helicase inh
CCOC(=O)N1CCN(CCC(=O)c2ccc(Br)cc2)CC1,-1.7*,.,7.0
CC1(C)SCNC1C(=O)O (centres undefined),109.2,-10.1,.
Cc1nc2c(C(=O)NCCc3ccccc3)c[nH]n2c(=O)c1Cl,88.1,-22.0,6.0
Nc1sc2c(c1C(=O)N1CCOCC1)CCCC2,97.9,-8.7,-39.0
CC1CCCCN1S(=O)(=O)c1ccc(C(=O)Nc2nnc(C3CC3)o2)cc1 (centres undefined),0.0*,-30.0,17.0
COc1ccc(C2=CC(c3ccc(OC)cc3)n3ncc(C(=O)Nc4ccc(Cl)cc4)c3N2)cc1 (centres undefined),.,-9.4,.
O=C(N[C@H](CO)[C@H](O)c1ccc([N+](=O)[O-])cc1)C(Cl)Cl,-0.1*,-57.6,.
CON=C(C(=O)NC1C(=O)N2C(C(=O)O)=C(COC(C)=O)CSC12)c1csc(N)n1 (centres undefined),.,-61.4,.
COC(=O)CCS(=O)(=O)c1nc(-c2cccs2)cc(C(F)(F)F)n1,1.4*,.,7.0
Cc1ccc2c(Cl)cc(Cl)c(O)c2n1,.,-39.2,.
Cc1ccccc1-n1nc2c(c1NC(=O)c1ccc(S(=O)(=O)N3CCCCC3)cc1)CSC2,.,39.7*,.
CC1COc2c(C3(N)CC3)c(F)cc3c(=O)c(C(=O)O)cn1c23 (centres undefined),.,-26.9,.
C=CC1=C(C(=O)O)N2C(=O)[C@@H](NC(=O)C(=NOCC(=O)O)c3csc(N)n3)[C@H]2SC1,-0.2*,.,.
O=c1[nH]c(CN2CCC(Cc3ccccc3)CC2)nc2scc(-c3cccs3)c12,113.5,-41.5,9.0
CC(=O)N1CCN(c2ccc(Oc3ccnc4cc(Cl)ccc34)cc2)CC1,93.5,-11.0,5.0
COc1ccc(/C=N/n2ncc3ccccc32)cc1,26.9*,-18.1,14.0
Cc1cc(C)c(NC(=O)c2cn3c4c(c(N5CCN(C)CC5)c(F)cc4c2=O)OCC3C)c(C)c1 (centres undefined),71.1,-29.3,-2.0
Cc1oc2ncn(CC(=O)NCCC(C)C)c(=O)c2c1C,.,5.0,.
Cc1ccccc1Nc1nc(N)nc(CN2CC(C)OC(C)C2)n1 (centres undefined),82.8,-25.5,9.0
O=C(CSc1nc2ccccc2o1)Nc1ccc(Br)cc1,.,-15.3,.
Cc1ccc(NS(=O)(=O)c2c(C)nc3sc4ccccc4n3c2=O)cc1Cl,.,-33.7,.
O=c1oc2ccccc2c(O)c1/C=N/c1ncccn1,.,-17.7,17.0
COc1ccccc1-c1[nH]ncc1CNCc1ccccc1C,99.0,.,2.0
Cc1nc2c(C(=O)NCc3ccccc3)cnn2c(C)c1Cc1ccc(F)cc1,93.9,.,.
CC1=C(C(=O)O)N2C(=O)[C@@H](NC(=O)C(N)c3ccc(O)cc3)[C@H]2SC1 (some centres undefined),?,-18.2,.
SMILES,Sa growth 42C,HCMV UL50-53 inh,Sa helicase inh
O=c1c2nnn(-c3ccc(Cl)cc3)c2ncn1CCN1CCCCC1,112.3,-25.1,2.0
COC(=O)c1c(NC(=O)C2CC(=O)NN2C)sc2c1CCC2 (centres undefined),104.0,-35.8,16.0
C[N+]1(CC(=O)OC2CCCCCCCCCCC2)CCCC1,19.9*,.,13.0
CCSCCOC(=O)C1=C(C)NC2=C(C(=O)CC(c3ccc(OC)cc3)C2)C1c1ccccc1OC (centres undefined),.,-13.6,.
COc1ccc(NC(=O)CCS(=O)(=O)c2nc(-c3cccs3)cc(C(F)(F)F)n2)cc1,88.0,-39.7,.
Cc1ccc(-n2nc3c(c2NC(=O)c2ccc(S(=O)(=O)N4CCCCC4)cc2)CSC3)c(C)c1,.,6.1,.
CS(=O)(=O)c1ccccc1C(=O)Nc1nnc(-c2ccc(Cl)cc2)o1,22.2,-29.1,8.0
CCS(=O)(=O)c1nnnn1-c1ccccc1S(C)(=O)=O,88.6,0.5,3.0
C[C@@H]1NC(=O)[C@@H]2C[C@@H](OC(=O)c3ccccc3)CN2C1=O,82.9,24.6,9.0
O/N=C/c1c(O)ccc2ccccc12,89.1,-22.7,9.0
Cc1ccc(OC(=O)c2cccnc2)cc1,98.1,10.7,-5.0
O=S(=O)(Cc1ccccc1)c1nnnn1-c1ccccc1,-0.2*,5.2,5.0
COC(=O)c1ccc2c(c1)C(=O)/C(=C/c1ccccc1F)O2,.,-8.6,19.0
CCCn1c(NC(=O)CCC2CCCC2)nc2ccccc21,147.3,-18.9,20.0
CCCCN1COc2ccc3c4c(oc3c2C1)C(=O)c1ccccc1C4=O,13.2,.,51.0*
N#CSc1cnc(NC2CCCCC2)s1,5.0*,-30.3,-2.0
Cc1nc2c(C(=O)NCc3ccccc3Cl)c[nH]n2c(=O)c1Cc1cccc(Cl)c1,0.6*,-46.2,.
Cc1onc(-c2c(F)cccc2Cl)c1C(=O)N[C@@H]1C(=O)N2C(C(=O)O)C(C)(C)S[C@H]12 (some centres undefined),.,-14.5,.
Clc1cccc(C(Nc2ccc(Br)cc2)c2nnc(-c3ccccc3)o2)c1 (centres undefined),.,-18.9,.
CCNc1nc(SCC(=O)NC(=O)NCc2ccccc2)nc2sc3c(c12)CCN(C)C3,82.9,0.9,.
CN/N=C/c1c(O)ccc2ccccc12,72.5,49.0*,-16.0
O=C1S/C(=C\C=C\c2ccco2)C(=O)N1c1ccccc1,124.9,-23.1,4.0
CSc1nnc2c(n1)OC1(CCCCC1)Nc1ccccc1-2,.,-6.5,.
CC(NC(=O)c1ccccc1N=Cc1c(O)ccc2ccccc12)c1ccccc1 (centres undefined),.,67.5*!,.
N[C@@H](C(=O)N[C@@H]1C(=O)N2C(C(=O)O)=C(Cl)CS[C@H]12)c1ccccc1,-0.9*,-31.4,.
SMILES,Sa growth 42C,HCMV UL50-53 inh,Sa helicase inh
Clc1ccccc1OCCOc1ncnc2sccc12,119.5,-2.1,-23.0
CS(=O)CCNC(=O)Nc1ccc(Cl)c(Cl)c1 (centres undefined),106.9,.,4.0
CC(C)N(Cc1ccccc1)C(=O)c1cccs1,87.2,-22.7,.
COc1ccc(CCNC(=O)Cn2cnc3c(cnn3-c3ccccc3)c2=O)cc1OC,105.2,0.9,6.0
CNC(=O)CNC(=O)Nc1ccc(Cl)c(Cl)c1,111.3,44.1*,2.0
COc1ccc(CC(O)CN2CCOCC2)cc1 (centres undefined),117.8,-5.6,-1.0
CC1C/C(=N/Nc2nc3ccccc3[nH]2)CC(C)(C)C1 (centres undefined),82.7,-19.4,11.0
Cn1nc(C(=O)Nc2nc3ccccc3s2)c2c1-c1ccccc1OC2,.,6.2,.
CC[n+]1c(/C=C/N(C)c2ccccc2)sc2ccc(OC)cc21,-0.6*,.,0.0
CC(=O)N1CCN(c2ccc(OC[C@H]3CO[C@](Cn4ccnc4)(c4ccc(Cl)cc4Cl)O3)cc2)CC1,1.2*!,-38.8,.
S=c1n(CN2CCCC2)nc2sc3ccccc3n12,38.6*,-47.0,0.0
COc1ccc(-c2noc(CNC(=O)c3ccc(C)cc3C)n2)cc1OC,104.6,-36.0,1.0
Cc1occc1-c1nnc(SCC(=O)c2c[nH]c3ccccc23)n1-c1ccccc1,90.8,-2.5,-13.0
CC(C)S(=O)(=O)c1oc(-c2ccc(F)cc2)nc1S(=O)(=O)c1ccccc1,1.3*,-0.2,.

# Assay outcomes (PubChem)
